Out of some 360,000 compounds screened, about 3,500 (0.97%) were called active. What follows is part of a selection rich in actives, with near analogues and random picks from the rest. A number with no mark means an inactive call.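 Rule for the calls: active = activation above a per-plate cutoff, the mean activation of sample wells on that plate plus 3 SD (cut at about 8% in these data); inactive = the rest.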

In the experiment the target is Melanocortin receptor 4 (Homo sapiens) (UniProt P32245). Briefly: activators of MC4R beta-arrestin recruitment – cell-based, luminescence, agonist arm of biased-ligand search, primary screen (AID 540308). The conditions noted are these: U2OS MC4R beta-arrestin complementation, at 8.9 µM, hits give high values, percent of melanotan II response, DMSO zero.
Chain of Melanocortin receptor 4 (Homo sapiens) (P32245 whole entry, looked up): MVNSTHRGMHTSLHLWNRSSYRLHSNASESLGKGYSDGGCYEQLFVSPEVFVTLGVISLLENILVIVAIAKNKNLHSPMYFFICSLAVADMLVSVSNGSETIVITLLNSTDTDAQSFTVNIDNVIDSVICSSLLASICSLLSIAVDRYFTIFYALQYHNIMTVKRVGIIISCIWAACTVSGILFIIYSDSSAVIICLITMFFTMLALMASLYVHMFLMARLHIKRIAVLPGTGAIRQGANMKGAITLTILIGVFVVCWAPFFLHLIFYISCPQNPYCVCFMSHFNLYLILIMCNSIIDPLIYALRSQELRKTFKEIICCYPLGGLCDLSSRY
Consider `CSc1ccccc1OCc1cc(C(=O)N2C[C@H]3CC[C@H]2C3)no1`, for which the activation is -3.22%.

For the compound `CCN(CC)S(=O)(=O)c1ccc(OC)c(NC(=O)CCc2c(C)noc2C)c1`, the activation is -1.81%.

Take `COc1ccc(NC(=O)c2cc(-c3cc(OC)c(OC)c(OC)c3)nc3ccccc23)c(OC)c1`: the activation is 1.47%.

As for `Cc1ccc([C@H]2C[C@H](O)[C@@H](n3cc(COC(=O)c4ccccc4)nn3)CN2CC2CCCCC2)cc1`, the activation is 1.06%.

For the compound `Cc1c(C(=O)NCc2ccc(C#N)cc2)sc(=O)n1Cc1ccc(C(=O)N(C)C)cc1`, the activation is 1.47%.

As to `CCC(=O)N1CCC(C)(C(=O)Nc2cc(OC)c(OC)c(OC)c2)C1` (stereo unspecified), the activation was -0.53%.

`CCc1nc2c(OCCOc3ccc(F)cc3)cccn2c1N(C)C(=O)c1ccccc1F`: the activation is 0.11%.

As to `COc1cccc(CNC(=O)c2nnn(CC(=O)Nc3cc(C)ccc3C)c2N)c1`, the activation is 3.53%.

On to `COc1cc(C(=O)OC(C)C(=O)NCC2CCCCC2)cc(NC(=O)c2ccco2)c1OC` (stereo unspecified), for which the activation was 13.3% (active).

Regarding `Cc1cc(NS(=O)(=O)c2ccc(NC(=O)c3cccc(OC(F)F)c3)cc2)nc(C)n1`, the activation was 0.09%.

Consider `CN1C[C@@H](CO)O[C@@H](n2cnc3c(N4CCN(CCO)CC4)ncnc32)C1`, for which the activation is -0.08%.

As to `CCc1nc2c(OCc3ccc(Cl)cc3Cl)cccn2c1N(C)C(=O)C(C)C`, the activation is -0.09%.

With `O=C(CCC(=O)Nc1ccccc1)N/N=C/c1ccccc1F`, the activation was -0.29%.

For the compound `CC(=O)Nc1ccc(-c2csc(NC(=O)Nc3ccccc3)n2)cc1`, the activation is 11% (active).

Turning to `CCCCN(C=O)c1c(CC)nc2c(OCc3ccccc3C(=O)OC)cccn12`, the activation is 0.49%.

Consider `O=C(COC(=O)CNC(=O)c1ccco1)Nc1ccc(F)cc1`, for which the activation is -0.58%.

Turning to `CCCCCC(=O)N1C[C@H](O)[C@@H](n2cc(COC(=O)c3ccccc3)nn2)C[C@@H]1c1ccc(C)cc1`, the activation is 0.09%.

Turning to `COc1ccc(C(=O)N2CCCCC2c2cc(C(=O)Nc3ccccc3)no2)cc1` (stereo unspecified), the activation is -1.46%.

In the case of `Cc1cc2nc(SCCN3CCOCC3)[nH]c2cc1C`, the activation was 3.6%.

Take `Cc1ccc(-n2nc(C)c(/C=N/NC(=O)c3cccs3)c2Cl)cc1`: the activation is 20.9% (active).

As for `CC(C)c1cc(C(=O)NC2CCCCCC2)c2ccccc2n1`, the activation is -0.07%.

Consider `Cc1ccc(F)c(S(=O)(=O)NC(=O)C2(C)CCN2C(=O)CCc2cccs2)c1` (stereo unspecified), for which the activation is 0.83%.

For `CCc1nc2c(OCc3ccc(F)c(F)c3)cccn2c1N(C)C(=O)c1ccco1`, the activation is 1.17%.

Regarding `CCOC(=O)N1CCN(c2c(NCCN3CCN(c4ccccc4F)CC3)c(=O)c2=O)CC1`, the activation is -0.12%.

Regarding `CCCCCCCCCCOC(=O)Cn1c(COc2cccc(OC)c2)[n+](C)c2ccccc21`, the activation was 21.1% (active).

For the compound `CCCOc1ccc(F)cc1-c1cc(C(=O)NCc2ccc(F)cc2)[nH]n1`, the activation was 0.57%.

Take `O=C(NCCc1ccc(Cl)cc1Cl)c1cc([N+](=O)[O-])c[nH]c1=O`: the activation was -2.62%.

On to `CCCOC(=O)c1[nH]c2c(c1C)C(=O)CC(c1cccs1)C2` (stereo unspecified), for which the activation was -0.13%.

Take `Cc1ccc(NC(=O)O/N=C/c2cccc([N+](=O)[O-])c2)cc1`: the activation is -5.02%.

With `O=C(Nc1nc(-c2ccc(-c3ccccc3)cc2)cs1)c1cnccn1`, the activation is 25.9% (active).

On to `CC1(C(=O)Nc2ccccc2Br)CCN1C(=O)CC1CC1` (stereo unspecified), for which the activation is 1%.

Regarding `Cc1ccc(C2(C(F)(F)F)N=C3Sc4cc(C)cc(C)c4N3C(=O)N2)cc1` (stereo unspecified), the activation was -0.99%.

As for `COC(=O)c1ccc(NCc2cc(O)ccc2O)cc1`, the activation is -1.55%.

`Cc1ccc(-c2nn(-c3ccccc3)cc2/C=C2\SC(=S)N(CCCCCC(=O)O)C2=O)o1`: the activation was 8.64% (active).

Turning to `O=C(CN1CCCC1)Nc1sc2c(c1C(=O)Nc1ccccc1)CCCC2`, the activation was -3.19%.

As to `COC(=O)CSc1nnc(-c2cccnc2)o1`, the activation was -1.17%.

The values above are taken from PubChem BioAssay AID540308 (The Scripps Research Institute Molecular Screening Center, 2011).
